In all, about 16,000 sequences were measured (“rpm ratio (pull-down/input)”: median about 0.5, highest 2% from about 5.5 on). This excerpt belongs to a sample that is enriched for the highest values.
Target: T1, MBP-FoxP3dN (Mus musculus, UniProt Q99JB6 188-423)
T1 sequence: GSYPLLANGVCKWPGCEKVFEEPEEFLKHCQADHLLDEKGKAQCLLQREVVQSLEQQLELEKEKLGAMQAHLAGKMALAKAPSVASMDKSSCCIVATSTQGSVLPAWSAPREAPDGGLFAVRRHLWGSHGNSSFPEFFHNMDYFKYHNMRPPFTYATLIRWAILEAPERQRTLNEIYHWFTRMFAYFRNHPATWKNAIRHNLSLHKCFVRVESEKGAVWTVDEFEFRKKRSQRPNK
Test: PD-seq (MBP pull-down with sequencing); 20 mM Tris-HCl pH 7.5, 100 mM NaCl, 1.5 mM MgCl2, 0.4 uM protein, 0.1 uM dsDNA library, 30 min, room temperature, amylose pull-down; high values mean tight binding
Conditions: protein: recombinant; tags: His6-MBP; chain copies: 2; dsDNA, one strand shown
How it was run: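 Protein and DNA were mixed at 0.4 µM and 0.1 µM and held for 30 min at room temperature in Tris pH 7.5 buffer with NaCl and MgCl2; the protein was a His6-MBP-tagged, N-terminally truncated mouse FoxP3 or FoxP1 fragment from E. coli, and the DNA a Klenow-filled double-stranded degenerate library. Amylose resin captured the complexes, which were washed three times. Binding is read as reads-per-million enrichment of pull-down versus input after Illumina sequencing, with replicates pooled.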

Row | Sequence | binding signal
1 | GATGATTGTTCTCCCAGCTGATGAATTGAATAGATCGAGTAAACAAATTTTCCTAATCTTTCTGTTCAAGCGCCATCTAC | 0.257 RPM ratio (pull-down/input)
2 | GATGATTGTTCTCCCAGCTGATGAATTCTATAGGTCGAGTAAACAAATTTTCCTAATCTTTCTGTTCAAGCGCCATCTAC | 0.372 RPM ratio (pull-down/input)
3 | GATGATTGTTCTCCCAGCTGATGAATTTTGTCCGTCGAGTAAACAAATTTTCCTAATCTTTCTGTTCAAGCGCCATCTAC | 0.813 RPM ratio (pull-down/input)
4 | GATGATTGTTCTCCCAGCTGATGAATTTGCCTCTTCGAGTAAACAAATTTTCCTAATCTTTCTGTTCAAGCGCCATCTAC | 2.52 RPM ratio (pull-down/input)
5 | GATGATTGTTCTCCCAGCTGATGAATTTACCGGATCGAGTAAACAAATTTTCCTAATCTTTCTGTTCAAGCGCCATCTAC | 0.251 RPM ratio (pull-down/input)
6 | GATGATTGTTCTCCCAGCTGATGAATTATTGTGTTCGAGTAAACAAATTTTCCTAATCTTTCTGTTCAAGCGCCATCTAC | 2.16 RPM ratio (pull-down/input)
7 | GATGATTGTTCTCCCAGCTGATGAATTGTCTCATTCGAGTAAACAAATTTTCCTAATCTTTCTGTTCAAGCGCCATCTAC | 0.539 RPM ratio (pull-down/input)
8 | GATGATTGTTCTCCCAGCTGATGAATTGCTTATGTCGAGTAAACAAATTTTCCTAATCTTTCTGTTCAAGCGCCATCTAC | 1.87 RPM ratio (pull-down/input)
9 | GATGATTGTTCTCCCAGCTGATGAATTCAATAGGTCGAGTAAACAAATTTTCCTAATCTTTCTGTTCAAGCGCCATCTAC | 0.536 RPM ratio (pull-down/input)
10 | GATGATTGTTCTCCCAGCTGATGAATTCATATTGTCGAGTAAACAAATTTTCCTAATCTTTCTGTTCAAGCGCCATCTAC | 1.06 RPM ratio (pull-down/input)
11 | GATGATTGTTCTCCCAGCTGATGAATTGAAGGGATCGAGTAAACAAATTTTCCTAATCTTTCTGTTCAAGCGCCATCTAC | 0.265 RPM ratio (pull-down/input)
12 | GATGATTGTTCTCCCAGCTGATGAATTATTCGCCTCGAGTAAACAAATTTTCCTAATCTTTCTGTTCAAGCGCCATCTAC | 0.568 RPM ratio (pull-down/input)
13 | GATGATTGTTCTCCCAGCTGATGAATTTCCCATGTCGAGTAAACAAATTTTCCTAATCTTTCTGTTCAAGCGCCATCTAC | 0.287 RPM ratio (pull-down/input)
14 | GATGATTGTTCTCCCAGCTGATGAATTTTGCCACTCGAGTAAACAAATTTTCCTAATCTTTCTGTTCAAGCGCCATCTAC | 5.96 RPM ratio (pull-down/input)
15 | GATGATTGTTCTCCCAGCTGATGAATTTGTTGGTTCGAGTAAACAAATTTTCCTAATCTTTCTGTTCAAGCGCCATCTAC | 7.67 RPM ratio (pull-down/input)
16 | GATGATTGTTCTCCCAGCTGATGAATTTTCTGTTTCGAGTAAACAAATTTTCCTAATCTTTCTGTTCAAGCGCCATCTAC | 0.343 RPM ratio (pull-down/input)
17 | GATGATTGTTCTCCCAGCTGATGAATTAGCCACTTCGAGTAAACAAATTTTCCTAATCTTTCTGTTCAAGCGCCATCTAC | 1.09 RPM ratio (pull-down/input)
18 | GATGATTGTTCTCCCAGCTGATGAATTGCTCAAATCGAGTAAACAAATTTTCCTAATCTTTCTGTTCAAGCGCCATCTAC | 0.408 RPM ratio (pull-down/input)
19 | GATGATTGTTCTCCCAGCTGATGAATTTGTTGTTTCGAGTAAACAAATTTTCCTAATCTTTCTGTTCAAGCGCCATCTAC | 7.66 RPM ratio (pull-down/input)
20 | GATGATTGTTCTCCCAGCTGATGAATTATTGCATTCGAGTAAACAAATTTTCCTAATCTTTCTGTTCAAGCGCCATCTAC | 7.31 RPM ratio (pull-down/input)
21 | GATGATTGTTCTCCCAGCTGATGAATTGCTTGTCTCGAGTAAACAAATTTTCCTAATCTTTCTGTTCAAGCGCCATCTAC | 1.71 RPM ratio (pull-down/input)
22 | GATGATTGTTCTCCCAGCTGATGAATTTAGGCATTCGAGTAAACAAATTTTCCTAATCTTTCTGTTCAAGCGCCATCTAC | 5.38 RPM ratio (pull-down/input)
23 | GATGATTGTTCTCCCAGCTGATGAATTGAATAGCTCGAGTAAACAAATTTTCCTAATCTTTCTGTTCAAGCGCCATCTAC | 0.346 RPM ratio (pull-down/input)

Row | Sequence | binding signal
24 | GATGATTGTTCTCCCAGCTGATGAATTGCGTTTTTCGAGTAAACAAATTTTCCTAATCTTTCTGTTCAAGCGCCATCTAC | 2.11 RPM ratio (pull-down/input)
25 | GATGATTGTTCTCCCAGCTGATGAATTGTTTTAGTCGAGTAAACAAATTTTCCTAATCTTTCTGTTCAAGCGCCATCTAC | 1.21 RPM ratio (pull-down/input)
26 | GATGATTGTTCTCCCAGCTGATGAATTTGATGTATCGAGTAAACAAATTTTCCTAATCTTTCTGTTCAAGCGCCATCTAC | 4.63 RPM ratio (pull-down/input)
27 | GATGATTGTTCTCCCAGCTGATGAATTGCTTGTGTCGAGTAAACAAATTTTCCTAATCTTTCTGTTCAAGCGCCATCTAC | 2.01 RPM ratio (pull-down/input)
28 | GATGATTGTTCTCCCAGCTGATGAATTTTGTTGTTCGAGTAAACAAATTTTCCTAATCTTTCTGTTCAAGCGCCATCTAC | 8.13 RPM ratio (pull-down/input)
29 | GATGATTGTTCTCCCAGCTGATGAATTTTGCTACTCGAGTAAACAAATTTTCCTAATCTTTCTGTTCAAGCGCCATCTAC | 2.59 RPM ratio (pull-down/input)
30 | GATGATTGTTCTCCCAGCTGATGAATTTTTGACCTCGAGTAAACAAATTTTCCTAATCTTTCTGTTCAAGCGCCATCTAC | 0.237 RPM ratio (pull-down/input)
31 | GATGATTGTTCTCCCAGCTGATGAATTGCGCAATTCGAGTAAACAAATTTTCCTAATCTTTCTGTTCAAGCGCCATCTAC | 5.72 RPM ratio (pull-down/input)
32 | GATGATTGTTCTCCCAGCTGATGAATTTAAGGATTCGAGTAAACAAATTTTCCTAATCTTTCTGTTCAAGCGCCATCTAC | 0.302 RPM ratio (pull-down/input)
33 | GATGATTGTTCTCCCAGCTGATGAATTTGATTTATCGAGTAAACAAATTTTCCTAATCTTTCTGTTCAAGCGCCATCTAC | 2.99 RPM ratio (pull-down/input)
34 | GATGATTGTTCTCCCAGCTGATGAATTAAAGCATTCGAGTAAACAAATTTTCCTAATCTTTCTGTTCAAGCGCCATCTAC | 5.57 RPM ratio (pull-down/input)
35 | GATGATTGTTCTCCCAGCTGATGAATTTTATTTGTCGAGTAAACAAATTTTCCTAATCTTTCTGTTCAAGCGCCATCTAC | 6.21 RPM ratio (pull-down/input)
36 | GATGATTGTTCTCCCAGCTGATGAATTACTCTGCTCGAGTAAACAAATTTTCCTAATCTTTCTGTTCAAGCGCCATCTAC | 0.3 RPM ratio (pull-down/input)
37 | GATGATTGTTCTCCCAGCTGATGAATTTTTGGAGTCGAGTAAACAAATTTTCCTAATCTTTCTGTTCAAGCGCCATCTAC | 0.23 RPM ratio (pull-down/input)
38 | GATGATTGTTCTCCCAGCTGATGAATTGCGCATGTCGAGTAAACAAATTTTCCTAATCTTTCTGTTCAAGCGCCATCTAC | 6.5 RPM ratio (pull-down/input)
39 | GATGATTGTTCTCCCAGCTGATGAATTTATTGACTCGAGTAAACAAATTTTCCTAATCTTTCTGTTCAAGCGCCATCTAC | 5.75 RPM ratio (pull-down/input)
40 | GATGATTGTTCTCCCAGCTGATGAATTGTTGTTATCGAGTAAACAAATTTTCCTAATCTTTCTGTTCAAGCGCCATCTAC | 6.7 RPM ratio (pull-down/input)
41 | GATGATTGTTCTCCCAGCTGATGAATTATTATTATCGAGTAAACAAATTTTCCTAATCTTTCTGTTCAAGCGCCATCTAC | 1.99 RPM ratio (pull-down/input)
42 | GATGATTGTTCTCCCAGCTGATGAATTTCTTTTATCGAGTAAACAAATTTTCCTAATCTTTCTGTTCAAGCGCCATCTAC | 0.545 RPM ratio (pull-down/input)
43 | GATGATTGTTCTCCCAGCTGATGAATTTGTTATCTCGAGTAAACAAATTTTCCTAATCTTTCTGTTCAAGCGCCATCTAC | 7.03 RPM ratio (pull-down/input)
44 | GATGATTGTTCTCCCAGCTGATGAATTGCATTCTTCGAGTAAACAAATTTTCCTAATCTTTCTGTTCAAGCGCCATCTAC | 4.62 RPM ratio (pull-down/input)
45 | GATGATTGTTCTCCCAGCTGATGAATTCTCCCACTCGAGTAAACAAATTTTCCTAATCTTTCTGTTCAAGCGCCATCTAC | 0.246 RPM ratio (pull-down/input)
